Records with an inconclusive call do not appear. Active and inactive are the calls of the source. Calls follow the shape of the dose curve; as a rule, active = well fitted curve in the direction sought with a large enough effect; inconclusive = small, poorly fitted or top-dose-only effect, or another doubt; inactive = no such curve, though single readings can be large; an effect the other way counts as inactive or inconclusive.
Assays:
[1] = Primary fluorescence-based thiol-reactive (MSTI) qHTS assay for identification of artifact compounds. (AID 1845221);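 also: thiol-reactive compounds lower the probe fluorescence signal; nearly all actives have a fitted effect of over 65% in size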
Procedure, shortened: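 Compounds were incubated 1 h at room temperature in the dark with the MSTI probe (4 uM) in PBS pH 7.4, 2% DMSO. Signals were normalized between Acetyl-MSTI and MSTI.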

[2] = Primary redox qHTS assay for identification of artifact compounds. (AID 1845223)
Procedure, shortened: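 Redox-cycling detection via DTT (250 uM final) oxidation coupled to Amplex Red (25 uM)/HRP (250 mU/mL) in HBSS. 15 min preincubation plus 30 min after DTT, room temperature. Ex/Em 525/598 nm; 4-parameter Hill fit against DMSO and 10 uM DA3003.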

[3] = Quantitative High-Throughput drug screen in 47 multiple myeloma cell lines against the NCATS MIPE library collection: EJM_DSMZ cell viability assay (AID 1918926; also: nearly all actives have a fitted effect of over 30% in size; also: potency is read from the fitted curve at half-maximal effect)
Procedure, shortened: (§1)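 Viability readout: CellTiter-Glo luminescence following 5 min room-temperature incubation with reagent. Prior exposure: 48 h, 37C, humidified 5% CO2, 500 cells per well.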

[4] = Quantitative High-Throughput drug screen in 47 multiple myeloma cell lines against the NCATS MIPE library collection: AMO1_DSMZ cell viability assay (AID 1918927; also: nearly all actives have a fitted effect of over 30% in size; also: potency is read from the fitted curve at half-maximal effect)
Procedure, shortened: as §1

[5] = Quantitative High-Throughput drug screen in 47 multiple myeloma cell lines against the NCATS MIPE library collection: KMM1_JCRB cell viability assay (AID 1918960); also: nearly all actives have a fitted effect of over 30% in size; also: potency is read from the fitted curve at half-maximal effect
Procedure, shortened: (§2)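 Viability screen: myeloma cells (500/well) incubated 48 h at 37 °C, humidified 5% CO2, with pinned library compounds; CellTiter-Glo added, luminescence read; DMSO wells set 100%, medium-only wells 0%.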

[6] = Quantitative High-Throughput drug screen in 47 multiple myeloma cell lines against the NCATS MIPE library collection: INA6_PLB cell viability assay (AID 1918965; also: nearly all actives have a fitted effect of over 55% in size; also: potency is read from the fitted curve at half-maximal effect)
Procedure, shortened: (§3)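 CellTiter-Glo ATP luminescence gave viability after 48 h compound treatment at 37C of 500 multiple myeloma cells per well. Normalisation used DMSO-only wells as 100% and media-only wells as 0% viability; primary qHTS of approved and investigational drugs.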

[7] = test system: Nanoluciferase (engineered Oplophorus gracilirostris luciferase); experiment: Primary Nanoluciferase (NLuc) qHTS assay for identification of artifact compounds. (AID 1845222)
Procedure, shortened: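 Luminescence from secreted NLuc (filtered, 1:55-diluted S16 cell medium) read 5 min after Nano-Glo substrate; compounds preincubated 15 min, RT. Hill fits of inhibition normalized to DMSO and no-enzyme.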

[8] = Quantitative High-Throughput drug screen in 47 multiple myeloma cell lines against the NCATS MIPE library collection: Karpas620_DSMZ cell viability assay (AID 1918959); also: nearly all actives have a fitted effect of over 30% in size; also: potency is read from the fitted curve at half-maximal effect
Procedure, shortened: (§4)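 Myeloma cells (500 per well) were exposed to MIPE 4.0 compounds by pin transfer and incubated 48 hours at 37C, 5% CO2. Viability was read as ATP by CellTiter-Glo luminescence, normalised to DMSO (100%) and media-only (0%) wells.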

[9] = Quantitative High-Throughput drug screen in 47 multiple myeloma cell lines against the NCATS MIPE library collection: JJN3_DSMZ cell viability assay (AID 1918966; also: nearly all actives have a fitted effect of over 50% in size; also: potency is read from the fitted curve at half-maximal effect)
Procedure, shortened: as §1

[10] = Quantitative High-Throughput drug screen in 47 multiple myeloma cell lines against the NCATS MIPE library collection: H1112_PLB cell viability assay (AID 1918967; also: nearly all actives have a fitted effect of over 30% in size; also: potency is read from the fitted curve at half-maximal effect)
Procedure, shortened: as §1

[11] = Quantitative High-Throughput drug screen in 47 multiple myeloma cell lines against the NCATS MIPE library collection: Delta47_JCRB cell viability assay (AID 1918925; also: nearly all actives have a fitted effect of over 45% in size; also: potency is read from the fitted curve at half-maximal effect)
Procedure, shortened: as §1

[12] = Quantitative High-Throughput drug screen in 47 multiple myeloma cell lines against the NCATS MIPE library collection: ARD_JJKsccE7 cell viability assay (AID 1918929; also: potency is read from the fitted curve at half-maximal effect)
Procedure, shortened: as §1

[13] = Quantitative High-Throughput drug screen in 47 multiple myeloma cell lines against the NCATS MIPE library collection: KHM11_PLB cell viability assay (AID 1918962); also: nearly all actives have a fitted effect of over 35% in size; also: potency is read from the fitted curve at half-maximal effect
Procedure, shortened: as §4

[14] = Quantitative High-Throughput drug screen in 47 multiple myeloma cell lines against the NCATS MIPE library collection: JIM3_ECACC cell viability assay (AID 1918963; also: nearly all actives have a fitted effect of over 35% in size; also: potency is read from the fitted curve at half-maximal effect)
Procedure, shortened: as §4

[15] = Quantitative High-Throughput drug screen in 47 multiple myeloma cell lines against the NCATS MIPE library collection: JIM1_ECACC cell viability assay (AID 1918964; also: potency is read from the fitted curve at half-maximal effect)
Procedure, shortened: as §1

[16] = Quantitative High-Throughput drug screen in 47 multiple myeloma cell lines against the NCATS MIPE library collection: Karpas25_ECACC cell viability assay (AID 1918968; also: nearly all actives have a fitted effect of over 35% in size; also: potency is read from the fitted curve at half-maximal effect)
Procedure, shortened: as §1

[17] = Quantitative High-Throughput drug screen in 47 multiple myeloma cell lines against the NCATS MIPE library collection: KMS27_JCRB cell viability assay (AID 1918970); details: KMS27 myeloma cells, CellTiter-Glo ATP viability, 48 h; viability (% of DMSO): at 45.8 µM (top of the series); also: nearly all actives have a fitted effect of over 30% in size; also: potency is read from the fitted curve at half-maximal effect
Procedure, shortened: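 KMS27_JCRB myeloma cells, 500 per well, exposed 48 h at 37 C, 5% CO2 to MIPE 4.0 compounds. Viability from ATP by CellTiter-Glo luminescence, normalized to DMSO (100%) and medium-only (0%) wells.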

[18] = Quantitative High-Throughput drug screen in 47 multiple myeloma cell lines against the NCATS MIPE library collection: FR4_PLB cell viability assay (AID 1918924; also: nearly all actives have a fitted effect of over 35% in size; also: potency is read from the fitted curve at half-maximal effect)
Procedure, shortened: as §4

[19] = Quantitative High-Throughput drug screen in 47 multiple myeloma cell lines against the NCATS MIPE library collection: ARP1_JJKsccF8 cell viability assay (AID 1918928; also: nearly all actives have a fitted effect of over 40% in size; also: potency is read from the fitted curve at half-maximal effect)
Procedure, shortened: as §2

[20] = Quantitative High-Throughput drug screen in 47 multiple myeloma cell lines against the NCATS MIPE library collection: Karpas417_ECACC cell viability assay (AID 1918961); details: Karpas417 myeloma viability, CellTiter-Glo ATP luminescence, 48 h; viability (% of DMSO): at 45.8 µM (top of the series); also: potency is read from the fitted curve at half-maximal effect
Procedure, shortened: as §3

Measured: Potency

N#Cc1ccc(Oc2ccc3c(c2)COB3O)cc1
inactive: [1] | [2] | [3]
active: [4] 20.9 µM | [5] 16.6 µM | [6] 20.9 µM

COc1ccc(-c2ccc3ncc4c(c3c2)n(-c2ccc(N3CCNCC3)c(C(F)(F)F)c2)c(=O)n4C)cn1
inactive: [1] | [7]
active: [3] 0.0332 µM | [8] 0.0833 µM | [9] 0.0066 µM | [10] 0.0935 µM

Nc1[nH]nc2nnc(-c3c(-c4ccccc4)nn4ccccc34)cc12
inactive: [7] | [2]
active: [11] 4.69 µM | [4] 1.66 µM | [12] 2.96 µM | [8] 16.6 µM | [5] 4.69 µM | [13] 10.5 µM | [14] 9.35 µM | [15] 3.32 µM | [6] 1.05 µM | [10] 4.18 µM | [16] 1.66 µM | [17] 1.87 µM

COc1ccc2c(c1)CC[C@H]1[C@@H]2CC[C@]2(C)[C@@H](NCCCCCCN3C(=O)C=CC3=O)CC[C@H]12
inactive: [18] | [11] | [3] | [4] | [19] | [12] | [8] | [5] | [14] | [10] | [16]

COc1ccc(Cn2ccc3ccc(C(=O)NO)cc32)cc1
active: [3] 20.9 µM | [4] 16.6 µM | [6] 13.2 µM | [9] 11.8 µM | [16] 16.6 µM
inactive: [7] | [2] | [18] | [8] | [15] | [10]

COc1nc(C)cnc1NS(=O)(=O)c1cccnc1-c1ccc(-c2nnco2)cc1
active: [9] 1.87 µM
inactive: [7] | [2] | [18] | [3] | [4] | [14] | [15] | [6] | [10] | [17]

CC(=O)OCC(=O)[C@@]12OC(C)(C)O[C@H]1C[C@H]1[C@@H]3C[C@H](F)C4=CC(=O)C=C[C@]4(C)[C@@]3(F)[C@@H](O)C[C@@]12C
active: [19] 0.0264 µM | [12] 0.0148 µM
inactive: [18] | [11] | [3] | [4] | [8] | [14] | [15] | [10] | [17]

C[C@@H]1CCO[C@H]2Cn3cc(C(=O)NCc4ccc(F)cc4F)c(=O)c(O)c3C(=O)N12
active: [18] 37.2 µM | [15] 23.5 µM | [6] 20.9 µM | [16] 18.7 µM
inactive: [7] | [2] | [5] | [10] | [17]

c1ccc(CNc2nc(N3CCOc4ccccc43)nc3c2CCCC3)cc1
active: [4] 16.6 µM | [12] 20.9 µM
inactive: [7] | [2] | [18] | [3] | [8] | [10]

CC1CCN(c2cc(N3CCN(C)CC3)ccc2NC(=O)c2cc(C#N)c[nH]2)CC1
inactive: [7] | [2] | [8] | [5] | [13] | [14] | [15] | [10] | [16]

Cc1nc(C(=O)NCC(=O)O)c(O)c2ccc(Oc3ccccc3)cc12
inactive: [7] | [2] | [11] | [3] | [19] | [8] | [14] | [6] | [10] | [16]

CCN1CCN(c2ccc(Nc3cc(N(C)C(=O)Nc4c(Cl)c(OC)cc(OC)c4Cl)ncn3)cc2)CC1
inactive: [7] | [2] | [4] | [19] | [8] | [5] | [14] | [10] | [17]
active: [18] 18.7 µM | [11] 0.0093 µM | [16] 18.7 µM

CN1CCN2c3ncccc3Cc3ccccc3C2C1 (stereo not drawn)
active: [17] 1.05 µM
not listed: [1] | [2] | [7] | [9] | [15] | [16] | [20]
inactive: all other assays above

CN(C)c1nc(Cc2ccc(NC(=O)c3ccc(C(F)(F)F)cc3)cc2)nc(N(C)C)c1CC(=O)O
active: [16] 10.5 µM
not listed: [2] | [9] | [18] | [20]
inactive: all other assays above

CC[C@H](C)C(=O)O[C@H]1C[C@H](O)C=C2C=C[C@H](C)[C@H](CC[C@@H](O)C[C@@H](O)CC(=O)O)[C@H]21
not listed: [1] | [2] | [7] | [17] | [20]
inactive: all other assays above

COc1cc(CNC(=O)CCCCC=CC(C)C)ccc1O
active: [3] 10.5 µM
not listed: [1] | [2] | [6] | [7] | [9] | [15] | [17] | [20]
inactive: all other assays above

N[C@@H](CC(=O)N1CCn2c(nnc2C(F)(F)F)C1)Cc1cc(F)c(F)cc1F
not listed: [1] | [2] | [6] | [7] | [9] | [12] | [20]
inactive: all other assays above

O=C(CC12CC3CC(CC(C3)C1)C2)Nc1cccc2nc(NCCNCCO)ccc12
inactive: [1] | [7]
active: [11] 2.64 µM | [3] 11.8 µM | [4] 20.9 µM | [20] 1.48 µM | [14] 9.35 µM | [6] 9.35 µM | [9] 9.35 µM | [10] 7.43 µM | [16] 5.9 µM | [17] 18.7 µM

CN(C)c1ccc(-c2nc3ncc(Cl)c(N4CCN(CC(=O)Nc5nccs5)CC4)c3[nH]2)cc1
inactive: [7] | [2] | [5] | [15]
active: [3] 5.9 µM | [14] 3.32 µM | [6] 2.64 µM | [9] 18.7 µM | [16] 2.64 µM

— PubChem BioAssay (NCATS)
